# Results published in the supplement of paper PMC10037445.
# Whole data set: some 2,900 compounds, median “NF-kB SEAP reporter activity, fold change vs agonist alone” near 0.99, cut for the highest 2% near 2.6. The sample as a whole holds a higher share of the highest values than the screen did.
# How the values were obtained:
# RAW-Dual [1] = assay: NF-kB SEAP reporter activity, fold change vs agonist alone; cytotoxicity flag (confluency mask): not cytotoxic; higher = enhanced NF-kB activity
# Procedure, shortened: (§1)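 RAW-Dual macrophages were seeded in DMEM at 50,000 cells/well in 384-well plates, given 50 nL of library stock by pin tool, and given a PRR agonist 1 h later. Plates were held at 37 °C, 5% CO2 for 20 hours, after which supernatant was read for IRF by QuantiLuc luminescence and for NF-κB by QuantiBlue absorbance at 620 nm. Reporter activity is expressed as fold change over wells that received agonist alone. A well was called cytotoxic when IncuCyte confluency fell below 70% of agonist controls in both mask sets.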
# RAW-Dual [2] = assay: NF-kB SEAP reporter activity, fold change vs agonist alone; higher = enhanced NF-kB activity; details: library stock concentration (final ~1000-fold dilution): 10 mM
# Procedure, shortened: as §1
# RAW-Dual [3] = assay: NF-kB SEAP reporter activity, fold change vs agonist alone; cytotoxicity flag (confluency mask): cytotoxic (confluency <70% of control); higher = enhanced NF-kB activity
# Procedure, shortened: as §1
# [4] = agonist: ODN 1826 (TLR9) 0.5 ug/mL
# [5] = agonist: Pam2CSK4 (TLR2/6) 0.1 ug/mL
# [6] = agonist: Pam3CSK4 (TLR2/1) 0.1 ug/mL
# [7] = cytotoxicity flag (confluency mask): not cytotoxic, agonist: Imiquimod (TLR7) […]
# [8] = cytotoxicity flag (confluency mask): not cytotoxic, agonist: MPLA (TLR4) […]
# [9] = cytotoxicity flag (confluency mask): cytotoxic (confluency <70% of control), agonist: Imiquimod (TLR7) […]
# [10] = cytotoxicity flag (confluency mask): cytotoxic (confluency <70% of control), agonist: MPLA (TLR4) […]
smiles,measurement,setting,value
O=C(Nc1ncc([N+](=O)[O-])s1)c1ccccc1O (library stock concentration (final ~1000-fold dilution): 10 mM),NF-kB SEAP reporter activity,RAW-Dual [1]; agonist: LPS (TLR4) 0.1 ug/mL,0.954
same,NF-kB SEAP reporter activity,RAW-Dual [1]; [4],1.21
same,NF-kB SEAP reporter activity,RAW-Dual [1]; [5],0.573
same,NF-kB SEAP reporter activity,RAW-Dual [1]; [6],0.684
COc1ccc(S(=O)(=O)NCc2ccc(C(=O)NCCc3ccc(Cl)cn3)cc2)cc1,NF-kB SEAP reporter activity,RAW-Dual [2]; [7],0.318
same,NF-kB SEAP reporter activity,RAW-Dual [2]; [8],1.19
COc1ccc(CNC(=O)Nc2ncc([N+](=O)[O-])s2)cc1 (library stock concentration (final ~1000-fold dilution): 10 mM),NF-kB SEAP reporter activity,RAW-Dual [1]; agonist: LPS (TLR4) 0.1 ug/mL,2.74
same,NF-kB SEAP reporter activity,RAW-Dual [1]; [4],1.64
same,NF-kB SEAP reporter activity,RAW-Dual [1]; [5],0.864
same,NF-kB SEAP reporter activity,RAW-Dual [1]; [6],1.32
COc1ccc(S(=O)(=O)NCc2ccc(C(=O)NCCc3ccc(Cl)cn3)cc2)cc1 (library stock concentration (final ~1000-fold dilution): 10 mM),NF-kB SEAP reporter activity,RAW-Dual [1]; agonist: LPS (TLR4) 0.1 ug/mL,1.36
same,NF-kB SEAP reporter activity,RAW-Dual [1]; [4],1.15
same,NF-kB SEAP reporter activity,RAW-Dual [1]; [5],0.849
same,NF-kB SEAP reporter activity,RAW-Dual [1]; [6],1.49
COCCOc1cnc2ccn(C(C)c3nnc4c(F)cc(-c5cnn(C)c5)cn34)c(=O)c2c1 (stereo not given),NF-kB SEAP reporter activity,RAW-Dual [2]; [7],1.01
same,NF-kB SEAP reporter activity,RAW-Dual [2]; [8],1.01
COCCOc1cnc2ccn(C(C)c3nnc4c(F)cc(-c5cnn(C)c5)cn34)c(=O)c2c1 (stereo not given) (library stock concentration (final ~1000-fold dilution): 10 mM),NF-kB SEAP reporter activity,RAW-Dual [1]; agonist: LPS (TLR4) 0.1 ug/mL,1.54
same,NF-kB SEAP reporter activity,RAW-Dual [1]; [4],1.11
same,NF-kB SEAP reporter activity,RAW-Dual [1]; [5],1.11
same,NF-kB SEAP reporter activity,RAW-Dual [1]; [6],1.13
CCCCCCCCCCCCCCCC(=O)OCC(O)C1OC(O)=C(O)C1=O (stereo not given),NF-kB SEAP reporter activity,RAW-Dual [2]; [7],0.898
same,NF-kB SEAP reporter activity,RAW-Dual [2]; [8],1.01
CCCCCCCCCCCCCCCC(=O)OCC(O)C1OC(O)=C(O)C1=O (stereo not given) (library stock concentration (final ~1000-fold dilution): 10 mM),NF-kB SEAP reporter activity,RAW-Dual [1]; agonist: LPS (TLR4) 0.1 ug/mL,1.15
same,NF-kB SEAP reporter activity,RAW-Dual [1]; [4],0.825
same,NF-kB SEAP reporter activity,RAW-Dual [1]; [5],0.949
same,NF-kB SEAP reporter activity,RAW-Dual [1]; [6],0.67
Cc1c[nH]c(-c2cnc(NCCNc3ccc(C#N)cn3)nc2-c2ccc(Cl)cc2Cl)n1.Cl,NF-kB SEAP reporter activity,RAW-Dual [2]; [7],2.27
same,NF-kB SEAP reporter activity,RAW-Dual [2]; [8],2.2
Cc1c[nH]c(-c2cnc(NCCNc3ccc(C#N)cn3)nc2-c2ccc(Cl)cc2Cl)n1 (library stock concentration (final ~1000-fold dilution): 10 mM),NF-kB SEAP reporter activity,RAW-Dual [1]; agonist: LPS (TLR4) 0.1 ug/mL,3.08
same,NF-kB SEAP reporter activity,RAW-Dual [1]; [4],2.65
same,NF-kB SEAP reporter activity,RAW-Dual [1]; [5],2.12
same,NF-kB SEAP reporter activity,RAW-Dual [1]; [6],2.9
Cc1c[nH]c(-c2cnc(NCCNc3ccc(C#N)cn3)nc2-c2ccc(Cl)cc2Cl)n1,NF-kB SEAP reporter activity,RAW-Dual [2]; [7],2.12
same,NF-kB SEAP reporter activity,RAW-Dual [2]; [8],2.19
Cc1c[nH]c(-c2cnc(NCCNc3ccc(C#N)cn3)nc2-c2ccc(Cl)cc2Cl)n1.Cl (library stock concentration (final ~1000-fold dilution): 10 mM),NF-kB SEAP reporter activity,RAW-Dual [1]; agonist: LPS (TLR4) 0.1 ug/mL,2.97
same,NF-kB SEAP reporter activity,RAW-Dual [1]; [4],2.78
same,NF-kB SEAP reporter activity,RAW-Dual [1]; [5],1.84
same,NF-kB SEAP reporter activity,RAW-Dual [1]; [6],3.48
CCOC(=O)Nc1ccc(NCc2ccc(F)cc2)nc1N.O=C(O)/C=C/C(=O)O,NF-kB SEAP reporter activity,RAW-Dual [2]; [7],0.871
same,NF-kB SEAP reporter activity,RAW-Dual [2]; [8],1.23
CCOC(=O)Nc1ccc(NCc2ccc(F)cc2)nc1N.O=C(O)/C=C/C(=O)O (library stock concentration (final ~1000-fold dilution): 10 mM),NF-kB SEAP reporter activity,RAW-Dual [1]; agonist: LPS (TLR4) 0.1 ug/mL,1.03
same,NF-kB SEAP reporter activity,RAW-Dual [1]; [4],1.1
same,NF-kB SEAP reporter activity,RAW-Dual [1]; [5],0.993
same,NF-kB SEAP reporter activity,RAW-Dual [1]; [6],1.01
CC(C)CN(CC(O)C(Cc1ccccc1)NC(=O)OC1COC2OCCC12)S(=O)(=O)c1ccc(N)cc1.CCO (stereo not given),NF-kB SEAP reporter activity,RAW-Dual [2]; [7],1.42
same,NF-kB SEAP reporter activity,RAW-Dual [2]; [8],1.49
CC(C)CN(CC(O)C(Cc1ccccc1)NC(=O)OC1COC2OCCC12)S(=O)(=O)c1ccc(N)cc1.CCO (stereo not given) (library stock concentration (final ~1000-fold dilution): 10 mM),NF-kB SEAP reporter activity,RAW-Dual [1]; agonist: LPS (TLR4) 0.1 ug/mL,1.78
same,NF-kB SEAP reporter activity,RAW-Dual [1]; [4],1.57
same,NF-kB SEAP reporter activity,RAW-Dual [1]; [5],1.42
same,NF-kB SEAP reporter activity,RAW-Dual [1]; [6],1.43
COc1ccc(Cn2c3ncnc4c(ncn4Cc4ccc(OC)cc4)c-3nc2=O)cc1 (library stock concentration (final ~1000-fold dilution): 10 mM),NF-kB SEAP reporter activity,RAW-Dual [1]; agonist: LPS (TLR4) 0.1 ug/mL,1.73
same,NF-kB SEAP reporter activity,RAW-Dual [1]; [4],1.45
same,NF-kB SEAP reporter activity,RAW-Dual [1]; [5],0.409
same,NF-kB SEAP reporter activity,RAW-Dual [1]; [6],0.8
COc1ccc(Cn2c3ncnc4c(ncn4Cc4ccc(OC)cc4)c-3nc2=O)cc1,NF-kB SEAP reporter activity,RAW-Dual [2]; [7],1.43
same,NF-kB SEAP reporter activity,RAW-Dual [2]; [8],2.08
CC(=O)c1ccc2c(c1)c1cc(C(C)=O)ccc1n2CCNC(C)C,NF-kB SEAP reporter activity,RAW-Dual [2]; [9],0.147
same,NF-kB SEAP reporter activity,RAW-Dual [2]; [10],0.242
CC(=O)c1ccc2c(c1)c1cc(C(C)=O)ccc1n2CCNC(C)C (library stock concentration (final ~1000-fold dilution): 10 mM),NF-kB SEAP reporter activity,RAW-Dual [3]; agonist: LPS (TLR4) 0.1 ug/mL,0.301
same,NF-kB SEAP reporter activity,RAW-Dual [3]; [4],0.193
same,NF-kB SEAP reporter activity,RAW-Dual [3]; [5],0.0764
same,NF-kB SEAP reporter activity,RAW-Dual [3]; [6],0.183
COc1ccccc1-c1cc(Nc2cccc(CS(N)(=O)=O)c2)ncn1 (library stock concentration (final ~1000-fold dilution): 10 mM),NF-kB SEAP reporter activity,RAW-Dual [1]; agonist: LPS (TLR4) 0.1 ug/mL,2.67
same,NF-kB SEAP reporter activity,RAW-Dual [1]; [4],2.18
same,NF-kB SEAP reporter activity,RAW-Dual [1]; [5],0.783
same,NF-kB SEAP reporter activity,RAW-Dual [1]; [6],1.55
NC(=O)c1cccc(-c2cc(Nc3ccc(OC(F)(F)F)cc3)ncn2)c1 (library stock concentration (final ~1000-fold dilution): 10 mM),NF-kB SEAP reporter activity,RAW-Dual [1]; agonist: LPS (TLR4) 0.1 ug/mL,1.21
same,NF-kB SEAP reporter activity,RAW-Dual [1]; [4],0.672
same,NF-kB SEAP reporter activity,RAW-Dual [1]; [5],0.944
same,NF-kB SEAP reporter activity,RAW-Dual [1]; [6],0.869
COc1cc(F)ccc1-c1ncnc(Nc2cccc(CS(C)(=N)=O)c2)n1 (stereo not given) (library stock concentration (final ~1000-fold dilution): 10 mM),NF-kB SEAP reporter activity,RAW-Dual [3]; agonist: LPS (TLR4) 0.1 ug/mL,0.786
same,NF-kB SEAP reporter activity,RAW-Dual [3]; [4],1.4
same,NF-kB SEAP reporter activity,RAW-Dual [3]; [5],0.277
same,NF-kB SEAP reporter activity,RAW-Dual [3]; [6],0.421
COc1cc(F)ccc1-c1ncnc(Nc2cccc(CS(C)(=N)=O)c2)n1 (stereo not given),NF-kB SEAP reporter activity,RAW-Dual [2]; [9],1.26
same,NF-kB SEAP reporter activity,RAW-Dual [2]; [10],1.31
COc1ccccc1-c1cc(Nc2cccc(CS(N)(=O)=O)c2)ncn1,NF-kB SEAP reporter activity,RAW-Dual [2]; [7],1.45
same,NF-kB SEAP reporter activity,RAW-Dual [2]; [8],2.59
NC(=O)c1cccc(-c2cc(Nc3ccc(OC(F)(F)F)cc3)ncn2)c1,NF-kB SEAP reporter activity,RAW-Dual [2]; [7],1.24
same,NF-kB SEAP reporter activity,RAW-Dual [2]; [8],1.11
